Data from PubChem BioAssay (NCATS).
Inconclusive results are not listed. Where a call stands in place of a potency, no number is given. The source made the active and inactive calls. Calls follow the shape of the dose curve; as a rule, active = well fitted inhibition curve with a large enough effect; inconclusive = small, poorly fitted or top-dose-only effect; inactive = no such curve, though single readings can be large or run the other way.

What follows are molecules tested on Zika virus NS2B-NS3 protease (linked construct) (assay: Primary screen NINDS Rhodamine qHTS for Zika virus inhibitors (AID 1347160; also: nearly all actives have a fitted effect of over 55% in size)). Conditions: purified NS2B-NS3 protease, Rhodamine110 substrate fluorescence; series mostly up to 57.1 µM.
Summary of the method: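 Kinetic fluorescence (Ex 480 nm, Em 540 nm) over 15 min with 1.5 microM Rhodamine110 peptide and 25 nM linked protease.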

Row | SMILES | Potency | outcome | activity change, negative = inhibition
1 | C=C1C(OC2OCC(O)C(O)C2O)CC2C(C)(C)C(O)CCC2(C)C1CC/C(C)=C\CO (stereo not given) | inactive | – | –
2 | C/C(=C\CC[C@@H](C)[C@H]1CC(O)[C@@]2(C)C3CC[C@H]4C(C)(C)[C@@H](OC5OCC(O)C(O)C5OC5OC(CO)C(O)C(O)C5O)CC[C@@]45C[C@@]35CC(O)[C@]12C)C(=O)O (stereo not given in full) | inactive | – | –
3 | CC(C)NCC(C(=O)N1CCN(c2ncnc3c2C(C)CC3O)CC1)c1ccc(Cl)cc1 (stereo not given) | inactive | – | –
4 | OC[C@H]1O[C@@H](O[C@H]2[C@H](OCc3ccccc3)O[C@H](CO[C@@H]3OC[C@@H](O)[C@H](O)[C@H]3O)[C@@H](O)[C@@H]2O)[C@H](O)[C@@H](O)[C@@H]1O | inactive | – | –
5 | COC(=O)N[C@@H](C)CNc1nccc(-c2cn(C(C)C)nc2-c2cc(Cl)cc(NS(C)(=O)=O)c2F)n1 | inactive | – | –
6 | CC1OC(OC2C(C)OC(OC3C(OC(=O)C45CCC(C)(C)CC4C4=CCC6C7(C)CCC(OC8OC(C(=O)O)C(O)C(O)C8OC8OC(CO)C(O)C(OC9OC(C)C(O)C(O)C9O)C8O)C(C)(CO)C7CCC6(C)C4(C)CC5)OC(CO)C(O)C3O)C(O)C2O)C(O)C(O)C1O (stereo not given) | – | inactive [at 10.7 µM] | –
7 | COC(=O)c1ccc(OC(CO)C(O)c2ccc(O)c(OC)c2)c(OC)c1 (stereo not given) | inactive | – | –
8 | C[C@@H]1O[C@@H](O[C@H]2[C@H](OC(=O)[C@]34CCC(C)(C)C[C@H]3C3=CCC5[C@@]6(C)C[C@H](O)[C@H](O[C@@H]7O[C@H](CO)[C@@H](O)[C@H](O)[C@H]7O)[C@@](C)(CO)C6[C@H](O)C[C@@]5(C)[C@]3(C)C[C@H]4O)OC[C@H](O)[C@@H]2O)[C@H](O)[C@H](O)[C@H]1O[C@@H]1OC[C@@H](O)[C@H](O[C@H]2OC[C@](O)(CO)[C@H]2O)[C@H]1O (stereo not given in full) | – | – | 18.3% [at 10.7 µM] (inactive)
9 | CC1CCCCN1S(=O)(=O)c1ccc(N2CCCC2=O)cc1 (stereo not given) | inactive | – | –
10 | O=C(CC(c1ccccc1)c1ccccc1)N1CCN(C(c2ccccc2)c2ccccc2)CC1 | inactive | – | –
11 | CC(C)C(C#N)O[C@@H]1O[C@H](CO[C@@H]2O[C@@H](C)[C@H](O)[C@@H](O)[C@H]2O)[C@@H](O)[C@H](O)[C@H]1O (stereo not given in full) | inactive | – | –
12 | O=C(O)C(O[C@@H]1O[C@H](CO[C@@H]2O[C@H](CO)[C@@H](O)[C@H](O)[C@H]2O)[C@@H](O)[C@H](O)[C@H]1O)c1ccccc1 (stereo not given in full) | inactive | – | –
13 | CC(=O)/C=C/[C@H]1[C@](C)(O)[C@@H](O)[C@H](OC(C)=O)C2C(C)(C)CCC[C@@]21C (stereo not given in full) | inactive | – | –
14 | CC(C)=CCC(O)/C(C)=C/CO[C@@H]1O[C@H](CO)[C@@H](O)[C@H](O)[C@H]1O (stereo not given in full) | inactive | – | –
15 | COC(=O)CC1CC(c2ccc(O)cc2)=NO1 (stereo not given) | inactive | – | –
16 | COC(=O)[C@@H](O)[C@H]1[C@@]2(C)CC3(O)[C@@H](C(=O)[C@H]2O)[C@]24O[C@]25CC(=O)O[C@@H](c2ccoc2)[C@]5(C)CCC4[C@]13C (stereo not given in full) | inactive | – | –
17 | Cc1[nH]c2ccccc2c1CCNC(=O)c1ccccc1F | inactive | – | –
18 | C[C@@H]1O[C@@H](O[C@@H]2[C@@H](O[C@@H]3O[C@@H](C)[C@H](O[C@@H]4OC[C@H](O)[C@H](O[C@@H]5OC[C@@H](O)[C@H](O)[C@H]5O)[C@H]4O)[C@@H](O[C@@H]4OC[C@](O)(CO)[C@H]4O)[C@H]3O)[C@H](OC(=O)[C@]34CCC(C)(C)C[C@H]3C3=CCC5[C@@]6(C)C[C@H](O)[C@H](O[C@@H]7O[C@H](CO[C@@H]8OC[C@H](O)[C@H](O)[C@H]8O)[C@@H](O)[C@H](O)[C@H]7O)C(C)(C)C6CC[C@@]5(C)[C@]3(C)C[C@H]4O)OC[C@H]2O)[C@H](O)[C@H](O)[C@H]1O (stereo not given in full) | – | – | 1.34% [at 10.7 µM] (inactive)
19 | CC(C)(C)NC(=O)[C@@H](c1cccnc1)N(C(=O)c1ccco1)c1ccc(C(C)(C)C)cc1 | inactive | – | –
20 | Cc1ccc(F)cc1C(=O)Nc1ccc(C(=O)N2Cc3cccn3Cc3ccccc32)c(Cl)c1 | inactive | – | –

Row | SMILES | Potency | outcome | activity change, negative = inhibition
21 | CC1=C(CO)C(=O)O[C@@H]([C@@H](C)[C@H]2CC[C@H]3[C@@H]4C[C@H]5O[C@]56[C@@H](O)C=CC(=O)[C@]6(C)[C@H]4CC[C@]23C)C1 | inactive | – | –
22 | C[C@@H]1CC[C@]2(C(=O)O[C@@H]3O[C@H](CO)[C@@H](O)[C@H](O)[C@H]3O)CC[C@]3(C)C(=CCC4[C@@]5(C)C[C@@H](O)[C@H](O)[C@@](C)(C(=O)O[C@H]6[C@H](O)C[C@@]7(C)C(CC[C@]8(C)C7CC=C7[C@H]9[C@](C(=O)O[C@@H]%10O[C@H](CO)[C@@H](O)[C@H](O)[C@H]%10O)(CC[C@@H](C)[C@@]9(C)O)CC[C@]78C)[C@@]6(CO)C(=O)O)C5CC[C@]43C)[C@@H]2[C@]1(C)O (stereo not given in full) | – | – | -25.7% [at 10.7 µM] (inactive)
23 | COc1ccc(-c2nc(-c3ccc(-c4cccc(Cl)c4)o3)[nH]c2-c2ccc(OC)cc2)cc1 | inactive | – | –
24 | O=C(NCc1cccc(O)c1)Nc1nc(-c2ccncc2)cs1 | inactive | – | –
25 | C/C=C1\[C@H](O[C@@H]2O[C@H](CO)[C@@H](O)[C@H](O)[C@H]2O)OC=C(C(=O)OC)[C@H]1CC(=O)O | inactive | – | –
26 | CCOc1cc(C(=O)N2CCC(N3CCN(C)CC3)CC2)ccc1Nc1ncc2c(n1)N(C1CCCC1)c1ccccc1C(=O)N2C | inactive | – | –
27 | C/C1=C\CC[C@H](C)CCO[C@@H]2O[C@H](CO[C@@H]3OC[C@](O)(COC1=O)[C@H]3O)[C@@H](O)[C@H](O)[C@H]2O | inactive | – | –
28 | C[C@@H]1O[C@@H](O[C@@H]2CO[C@@H](O[C@H]3CC[C@@]4(C)C(CC[C@]5(C)C4CC=C4[C@@H]6CC(C)(C)CC[C@]6(C(=O)O[C@@H]6O[C@H](CO)[C@@H](O)[C@H](O)[C@H]6O)CC[C@]45C)[C@]3(C)CO)[C@H](O)[C@H]2O[C@@H]2O[C@H](CO)[C@@H](O)[C@H](O)[C@H]2O)[C@H](O)[C@H](O)[C@H]1O (stereo not given in full) | inactive | – | –
29 | C[C@]12C[C@@H](O)[C@@H]3C[C@@]1(O[C@@H]1O[C@H](CO)[C@@H](O)[C@H](O)[C@H]1O)[C@]3(COC(=O)c1ccccc1)C(=O)O2 | inactive | – | –
30 | COC(=O)C1=CO[C@@H](O[C@@H]2O[C@H](CO)[C@@H](O)[C@H](O)[C@H]2O)C2C1C(=O)C[C@H]2C (stereo not given in full) | inactive | – | –
31 | O=C(O)CC(=O)OC[C@H]1O[C@@H](Oc2ccc3c(c2)OC[C@H]2c4cc5c(cc4O[C@@H]32)OCO5)[C@H](O)[C@@H](O)[C@@H]1O | inactive | – | –
32 | C[C@@H]1O[C@@H](OC[C@H]2O[C@@H](Oc3cc(O)cc4c3C(=O)C(O)(Cc3ccc(O)cc3)O4)[C@H](O)[C@@H](O)[C@@H]2O)[C@H](O)[C@H](O)[C@H]1O (stereo not given in full) | inactive | – | –
33 | CC(C)c1c2cc(-c3ccnc(NC4CCC(NC5CCOCC5)CC4)n3)ccc2nn1C (stereo not given) | inactive | – | –
34 | CC(=O)O[C@@H]1[C@@H](OC(=O)/C=C/c2ccccc2)[C@@H](OC(C)=O)[C@H](O[C@H]2[C@@H]3C=CO[C@@H](O[C@@H]4O[C@H](CO)[C@@H](O)[C@H](O)[C@H]4O)[C@@H]3[C@@]3(CO)O[C@@H]23)O[C@H]1C | inactive | – | –
35 | CNC(=O)c1cc(Oc2ccc3nc(N[C@@H]4CCCC[C@H]4O)sc3c2)ccn1 | inactive | – | –
36 | CC(C)[C@@](C)(O)[C@@H]1CN(c2nc(-c3[nH]nc4ncccc34)c(F)cc2Cl)CCN1 | inactive | – | –
37 | CC(C)C1=CC2C(CC[C@]2(C)O)[C@](C)(O)CC1 (stereo not given in full) | inactive | – | –
38 | CCC(COC)n1nnc2c(Nc3ccc(OC)cc3C)nc(C)cc21 (stereo not given) | inactive | – | –
39 | Cc1ccc(Cc2c(C)nc3nc(SCC(=O)NCCN4CCNCC4)nn3c2C)cc1 | inactive | – | –
40 | Cc1cc(C)c2c(N)c(C(=O)NCc3ccc(Cl)cc3)sc2n1 | inactive | – | –
